# PubChem BioAssay (NCATS)
# Inconclusive results are not listed. Active and inactive are the calls of the source. Unless noted, the call rests on the fitted dose curve; in most records, active means well fitted curve in the direction sought with a large enough effect; inconclusive means small, poorly fitted or top-dose-only effect, or another doubt; inactive means no such curve, though single readings can be large; an effect the other way counts as inactive or inconclusive.
# Assays:
# [1] = molecular target: Furin (Homo sapiens) (UniProt P09958); test: Furin counterscreen qHTS for Zika virus inhibitors (AID 1347149); further: nearly all actives have a fitted effect of over 70% in size; further: potency means the concentration at half of the fitted maximal effect;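 on activity change, negative = inhibition: purified recombinant full-length human furin enzyme at 5 nM; fluorescence gain from furin cutting a BOC-RVRR-AMC peptide substrate over 15 min; top concentration of the series differs between compounds; plate controls were no-inhibitor control for no effect and no-enzyme control for full effect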
# Outline: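 Fluorogenic cleavage of BOC-RVRR-AMC (2 microM final, Km ~15 µM) was monitored (ex 340, em 450 nm) at 37C after 15 min RT preincubation of 5 nM furin with compounds in HEPES pH 7.0 buffer with CaCl2 and Triton X-100. Percent inhibition was fitted to a 4-parameter Hill curve.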
# [2] = tested on: Zika virus NS2B-NS3 protease (unlinked complex); test: Confirmatory screen GU AMC qHTS for Zika virus inhibitors (AID 1347153); further: potency means the concentration at half of the fitted maximal effect; nearly all actives have a fitted effect of over 70% in size
# Outline: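 Unlinked enzyme 25 nM, Tris pH 8.0/0.01% Tween 20; cpd 15 min RT, dark; + AMC substrate 10 µM (Km 18.3 µM); 340/450 nm read at t0 and 15 min; % inhibition → 4-param fit.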
# [3] = Confirmatory screen GU Rhodamine qHTS for Zika virus inhibitors qHTS (AID 1347157); further: potency means the concentration at half of the fitted maximal effect; nearly all actives have a fitted effect of over 70% in size
# Outline: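 A qHTS format was used, with compound concentrations ranging up to 114 microM. Each compound was preincubated with 25 nM NS2B-NS3 protease, and the substrate was then added at 1.5 microM. Curves were fitted with a 4-parameter Hill model.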
# [4] = tested on: Zika virus NS2B-NS3 protease (linked); test: 384 well plate NINDS AMC confirmatory qHTS for Zika virus inhibitors (AID 1347163); further: nearly all actives have a fitted effect of over 50% in size; further: potency means the concentration at half of the fitted maximal effect;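 on activity change, negative = inhibition: linked protease at 5 30 or 60 nM final depending on run; fluorescence of AMC released from Ac-VKTGKR-AMC peptide cleaved by the protease; top concentration of the series differs between compounds; 0% = no-inhibitor control and -100% = no-enzyme control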
# Outline: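 Linked protease 5/30/60 nM final; cpds up to 1 mM final, ~15 min preinc. Substrate Ac-VKTGKR-AMC 30 microM final. RT, dark, 25 min; FI ex 355/em 460; normalized to no-enzyme/no-inhibitor ctrls.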
# [5] = tested on: Zika virus NS2B-NS3 protease (linked construct); test: 384 well plate NINDS Rhodamine confirmatory qHTS for Zika virus inhibitors (AID 1347164);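 further: fluorescence from protease cleavage of Ac-LKRR-rhodamine 110 substrate; nearly all actives have a fitted effect of over 65% in size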; further: potency means the concentration at half of the fitted maximal effect;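 on activity change, negative = inhibition: top concentration of the series differs between compounds; plate controls were no-inhibitor control for no effect and no-enzyme control for full effect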
# Outline: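 Fluorescence at 485/538 nm was measured 25 minutes after adding 10 microM Ac-LKRR-Rd substrate, in the dark at room temperature. The protease (5, 30 or 60 nM final) had been preincubated ~15 minutes with compound; aprotinin as control.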
# [6] = Vero cells viability qHTS for Zika virus inhibitors (AID 1347167); further: potency means the concentration at half of the fitted maximal effect
# Outline: (§1)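 Compounds were tested in concentration series on cells grown in DMEM containing 4% FBS. After 24 to 48 hours, cellular ATP was measured by luminescence with CellTiter Glo.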
# [7] = HepG2 cells viability qHTS for Zika virus inhibitors (AID 1347168); further: on the % scale 0 is the no-effect control and ±100 the full control effect
# Outline: as §1
# [8] = tested on: NIH3T3; test: qHTS assay to identify novel small-molecules to repurpose for Merkel cell carcinoma treatment (AID 1296009); settings: MCC and control cell lines, CellTiter-Glo viability, 72 h; series mostly up to 9.27 µM; further: nearly all actives have a fitted effect of over 60% in size; further: potency means the concentration at half of the fitted maximal effect
# Outline: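 After compound transfer in DMSO, plates were kept 72 hr at 37 degree celsius. Luminescent ATP signal from CellTiter-Glo served as viability measure, normalized against DMSO and no-cell controls.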
# [9] = NCATS anti-infectives library activity on HEK293 viability as a counter-qHTS vs the C. elegans viability qHTS (AID 1745854);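 further: HEK293 cells exposed to compounds for 24 hr before the viability read; on the % scale 0 is the no-effect control and ±100 the full control effect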
# Outline: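 Cytotoxicity in human HEK293 cells is measured by ATP-dependent CellTiter-Glo luminescence following a 24 hr incubation with titrated library compounds at 37C. Top final concentration is 41.7 uM.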
# [10] = NS1 protein of Zika virus - qHTS assay to identify small molecule inhibitors in human HEK 293 cells (AID 1347053);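 further: plate controls were infected untreated cells for no effect and uninfected cells for full effect; nearly all actives have a fitted effect of over 55% in size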
# Outline: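 HEK 293; 20 h pre-culture, 37 C/5% CO2; cpd 1 h pre-infection; ZIKV MR766, MOI = 0.5, 24 h, 37 C; TR-FRET NS1 readout (two anti-NS1 Abs); norm. to no-virus vs infected.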
# [11] = qHTS of pediatric cancer cell lines to identify multiple opportunities for drug repurposing: Primary screen for Saos-2 cells (AID 1347097); settings: Saos-2 viability, CellTiter-Glo ATP luminescence, 48 h; further: potency means the concentration at half of the fitted maximal effect; nearly all actives have a fitted effect of over 40% in size
# Outline: (§2)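 Primary screen of approved and investigational compounds on cells in growth media at 37 degrees C, 5% CO2. MIPE set at 11-point and NPC set at 8-point dilutions; viability scored by ATP-based luminescence at 48 hours.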
# [12] = qHTS of pediatric cancer cell lines to identify multiple opportunities for drug repurposing: Primary screen for NB1643 cells (AID 1347099); further: nearly all actives have a fitted effect of over 50% in size; further: potency means the concentration at half of the fitted maximal effect
# Outline: as §2
# [13] = tested on: Zika virus NS2B-NS3 protease; test: Primary screen GU AMC qHTS for Zika virus inhibitors (AID 1347154);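 further: 0% = no-inhibitor control and -100% = no-enzyme control; nearly all actives have a fitted effect of over 70% in size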
# Outline: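 Fluorogenic AMC-substrate cleavage by noncovalent NS2B-NS3 protease complex (25 nM, pH 8.0 Tris buffer with Tween 20) followed for 15 minutes at room temperature (~20% conversion). Percent inhibition from ex340/em450 signal change, fitted by 4-parameter Hill equation.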
# [14] = Primary qHTS for inhibitors of La Crosse Virus (LACV) - induced cell death in SH-SY5Y cells (AID 1508616);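 further: top concentration of the series differs between compounds; 0% = infected DMSO wells and 100% = uninfected DMSO wells; higher means more rescue of cells from virus-induced death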
# Outline: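 Readout was luminescence from ATPLite 1step added after a 6-day LACV infection (0.01 MOI) of SH-SY5Y cells that had received pin-transferred compound 24 hr after seeding.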
# [15] = Primary qHTS for small molecule stabilizers of the endoplasmic reticulum resident proteome: Secreted ER Calcium Modulated Protein (SERCaMP) assay (AID 1508630); further: on the % scale 0 is the no-effect control and ±100 the full control effect
# Outline: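 GLuc-SERCaMP-expressing SH-SY5Y cells, pretreated 16 h with compound, are challenged with thapsigargin to empty ER calcium stores; after 4 h, coelenterazine is added directly to the medium and luminescence is imaged.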
# [16] = molecular target: N-terminal Xaa-Pro-Lys N-methyltransferase 1 (Homo sapiens) (UniProt Q9BV86); test: Confirmatory qHTS for Inhibitors of N-terminal methyltransferase 1 (NTMT1): MTaseGlo Assay (AID 1645874); further: nearly all actives have a fitted effect of over 65% in size; further: potency means the concentration at half of the fitted maximal effect;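 on activity change, negative = inhibition: luminescence from SAH made as NTMT1 methylates SPKRIA peptide using SAM; 0% = DMSO control and -100% = no-enzyme control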
# Outline: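 Compounds are incubated with 125 nM NTMT1 and 100 uM SAM for 15 min before the SPKRIA peptide (1 uM) starts a 30 min room-temperature methylation. SAH is measured by coupled luciferase luminescence and curves fitted to a Hill equation.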
# [17] = P-glycoprotein substrates identified in KB-3-1 adenocarcinoma cell line, qHTS therapeutic library screen (AID 1346986);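 further: potency means the concentration at half of the fitted maximal effect; potency is for cytotoxicity meaning loss of cell viability; nearly all actives have a fitted effect of over 60% in size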
# Outline: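 Counter-screen: cherry-picked hits retested in the KB pair and in HEK-293 pcDNA/MDR-19 cells ± tariquidar. Primary screen used 72 h CellTiter-Glo viability in KB-3-1 and KB-8-5-11.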
# [18] = qHTS Assay for Identifying Gametocytocidal Compounds (AID 743244); further: potency means the concentration at half of the fitted maximal effect;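 on max response: on the % scale 0 is the no-effect control and ±100 the full control effect; actives lower the fluorescent signal which means gametocytes are killed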; settings: P. falciparum 3D7 stage III-V gametocytes, alamarBlue, 72 h; max response: stronger effect = lower value
# Outline: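 Late gametocytes (III–V), P. falciparum 3D7; 72 h drug, then 24 h alamarBlue; resazurin reduction read by fluorescence.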
# [19] = qHTS Assay for Lipid Storage Modulators (AID 1519; calls by dose curve; on activity change, negative = inhibition: on the % scale 0 is the no-effect control and ±100 the full control effect); settings: Drosophila S3 cells, BODIPY lipid droplet/cell ratio, laser cytometry, cells loaded with oleic acid
# Outline: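 Cells seeded at 5,000 per well were treated with compounds over a concentration series and loaded with oleic acid (400 uM, as added). Lipid droplet fluorescence (488 nm excitation, 500-530 nm channel) was read by laser-scanning cytometry and normalized to 20 uM Triacsin C.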
# [20] = qHTS profiling for inhibitors of Plasmodium falciparum proliferation (AID 504749); further: potency means the concentration at half of the fitted maximal effect;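 on activity, negative = inhibition: 0% = DMSO vehicle and full inhibition = artemisinin control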; on all read-outs here: nearly all actives have a fitted effect of over 60% in size; settings: P. falciparum in erythrocytes, SYBR Green DNA, 72 h; for activity, negative = inhibition: at 28.7 µM (top of the series)
# Outline: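 Three-day growth assay of blood-stage parasites in erythrocytes (0.3% parasitemia, 2.5% hematocrit) at 37 C, 5% CO2, quantified by SYBR Green DNA staining after overnight detergent lysis.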
# Chain of N-terminal Xaa-Pro-Lys N-methyltransferase 1 (Homo sapiens) (Q9BV86 whole entry, looked up): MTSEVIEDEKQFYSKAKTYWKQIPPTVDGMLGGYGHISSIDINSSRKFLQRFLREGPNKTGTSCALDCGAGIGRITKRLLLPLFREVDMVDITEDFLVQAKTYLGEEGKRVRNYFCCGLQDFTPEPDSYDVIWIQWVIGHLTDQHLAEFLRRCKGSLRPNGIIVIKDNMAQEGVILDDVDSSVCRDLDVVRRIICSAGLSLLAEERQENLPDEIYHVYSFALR
# Chain of Furin (Homo sapiens) (P09958 whole entry, looked up): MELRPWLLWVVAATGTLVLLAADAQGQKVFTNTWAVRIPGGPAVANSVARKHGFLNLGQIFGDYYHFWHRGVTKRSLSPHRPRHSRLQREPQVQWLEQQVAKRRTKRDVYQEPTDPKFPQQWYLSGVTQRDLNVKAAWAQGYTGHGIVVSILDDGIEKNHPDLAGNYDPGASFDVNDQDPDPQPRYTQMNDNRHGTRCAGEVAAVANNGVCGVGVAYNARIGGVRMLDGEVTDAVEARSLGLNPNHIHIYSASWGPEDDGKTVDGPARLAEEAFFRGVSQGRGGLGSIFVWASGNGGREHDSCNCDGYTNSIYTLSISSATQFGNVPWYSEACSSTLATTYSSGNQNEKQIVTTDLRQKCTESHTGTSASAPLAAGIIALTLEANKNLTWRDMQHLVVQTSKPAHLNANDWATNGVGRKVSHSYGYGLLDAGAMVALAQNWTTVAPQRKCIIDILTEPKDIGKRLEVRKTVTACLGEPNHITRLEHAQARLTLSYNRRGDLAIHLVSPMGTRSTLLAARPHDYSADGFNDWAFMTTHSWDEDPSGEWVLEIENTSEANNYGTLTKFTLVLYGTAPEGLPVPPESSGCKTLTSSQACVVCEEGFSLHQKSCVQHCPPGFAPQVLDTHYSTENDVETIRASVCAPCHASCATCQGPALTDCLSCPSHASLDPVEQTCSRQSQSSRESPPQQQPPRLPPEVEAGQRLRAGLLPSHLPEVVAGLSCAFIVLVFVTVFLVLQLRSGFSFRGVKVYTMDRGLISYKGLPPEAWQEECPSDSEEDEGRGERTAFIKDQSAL
smiles,measurement,setting,value
CN(Cc1ccc(C(=O)O)cc1)c1ccc(OCc2c(-c3c(Cl)cccc3Cl)noc2C2CC2)nc1C(F)(F)F,Potency,[1],9.61 µM (active)
same,Potency,[2],13.9 µM (active)
same,Potency,[3],2.21 µM (active)
same,Potency,[4],3.98 µM (active)
same,Potency,[5],6.31 µM (active)
same,Potency,[6],inactive
same,Potency,[7],inactive
O=C(c1ccc(F)c(F)c1Nc1ccc(I)cc1F)N1CC(O)([C@@H]2CCCCN2)C1,Potency,[8],9.2 µM (active)
CCOC(=O)c1cccc(CNc2ccc(N(C)C(=O)Nc3ccccc3)cc2)c1,outcome,[9],inactive
CC1CCN(C(c2ccc(F)cc2)c2ccc(C(C)C(=O)O)cc2-c2ccc(C(F)(F)F)cc2)CC1 (stereo not drawn),Potency,[1],inactive
same,Potency,[2],15.6 µM (active)
same,Potency,[3],3.93 µM (active)
same,Potency,[4],0.891 µM (active)
same,Potency,[5],2.51 µM (active)
same,Potency,[6],18.6 µM (active)
same,Potency,[7],inactive
CCN(CC)c1ccc(C(=C2C=CC(=[N+](CC)CC)C=C2)c2cc(S(=O)(=O)O)ccc2S(=O)(=O)[O-])cc1,outcome,[10],inactive
same,Potency,[11],21.1 µM (active)
same,Potency,[12],21.1 µM (active)
same,Potency,[13],inactive
same,outcome,[14],inactive
CC(=O)N1c2ccc(-c3ccc(C(=O)O)cc3)cc2C(Nc2ccc(Cl)cc2)CC1C (stereo not drawn),Potency,[1],inactive
same,Potency,[5],70.8 µM (active)
same,Potency,[7],inactive
O=C(NCc1ccc(Oc2ccccc2)cc1)c1nc(-c2cc(Br)c(O)c(Br)c2)no1,Potency,[4],2.51 µM (active)
same,Potency,[5],1.58 µM (active)
same,Potency,[7],inactive
O=C(NC(NC(=S)Nc1ccc(F)c([N+](=O)[O-])c1)C(Cl)(Cl)Cl)C(c1ccccc1)c1ccccc1 (stereo not drawn),Potency,[13],inactive
same,Potency,[15],inactive
COc1ccccc1NC(=O)Nc1ccc2ccccc2c1,Potency,[16],inactive
CC(C)(C)c1ccc(-c2nc3ccccc3[nH]2)cc1,Potency,[16],8.91 µM (active)
COCCNCc1ccc(-c2cc3nccc(Oc4ccc(NC(=S)NC(=O)Cc5ccc(F)cc5)cc4F)c3s2)nc1,Potency,[17],23.1 µM (active)
Fc1ccccc1CNCc1ccc(-c2ccnc3[nH]ccc23)cc1,Potency,[16],inactive
CS(=O)(=O)c1ccc(-c2cn3ccccc3n2)cc1,outcome,[10],inactive
same,Potency,[11],16.8 µM (active)
same,Potency,[12],inactive
same,Potency,[1],5.39 µM (active)
same,Potency,[2],24.1 µM (active)
same,Potency,[6],inactive
same,outcome,[14],inactive
same,Potency,[15],inactive
same,Potency,[16],9.55 µM (active)
COc1cc(N2CCN(C(C)=O)CC2)ccc1Nc1ncc(Cl)c(Nc2ccc(N3CCN(C(C)=O)CC3)cc2OC)n1,Potency,[17],14.6 µM (active)
same,Potency,[16],49.4 µM (active)
Cc1cc(CS(=O)(=O)c2ccccc2)cc(OCc2ccc(CN3CCC[C@@H]3CO)cc2)c1,Potency,[16],inactive
C=C1[C@@H](C2=CC(=O)OC2)CC[C@@]2(O)[C@@H]1CC1[C@H]2CC[C@@H]2C[C@@H](O[C@H]3O[C@@H](C)[C@@H](O[C@@H]4O[C@H](CO[C@@H]5O[C@H](CO)[C@@H](O)[C@H](O)[C@H]5O)[C@@H](O)[C@H](O)[C@H]4O)[C@H](OC)[C@H]3O)CC[C@]12C (stereo partly drawn),Potency,[8],inactive
CCNC(=O)[C@@H]1CCCN1C(=O)[C@H](CCCN=C(N)N)NC(=O)[C@H](CC(C)C)NC(=O)[C@@H](CC(C)C)NC(=O)[C@H](Cc1ccc(O)cc1)NC(=O)[C@H](CO)NC(=O)[C@H](Cc1c[nH]c2ccccc12)NC(=O)[C@H](Cc1cnc[nH]1)NC(=O)[C@@H]1CCC(=O)N1,max response,[18],2.85% (inactive)
C=CC(=O)Nc1cc(Nc2nccc(-c3cn(C)c4ccccc34)n2)c(OC)cc1N(C)CCN(C)C,Potency,[17],10.3 µM (active)
Cc1ccn(-c2cc(Cl)ccc2[C@@H](Oc2cc(-c3ccc(C[C@H](N)C(=O)O)cc3)nc(N)n2)C(F)(F)F)n1,Potency,[3],22.1 µM (active)
same,Potency,[5],28.2 µM (active)
Oc1ccc(Nc2nc(-c3ccc(Cl)cc3)cs2)cc1,Potency,[13],inactive
Nc1nc(NCC2CCC(CNS(=O)(=O)c3cccc4ccccc34)CC2)nc2ccccc12 (stereo not drawn),Potency,[13],inactive
same,Potency,[15],inactive
N#C[C@@H]1C[C@@H]2C[C@@H]2N1C(=O)[C@@H](N)C12CC3CC(CC(O)(C3)C1)C2,max response,[18],-8.8% (inactive)
same,outcome,[9],inactive
CN(CC(=O)N(Cc1ccc(C2CCCCC2)cc1)c1ccc(C(=O)O)cc1)S(=O)(=O)c1c(F)c(F)c(F)c(F)c1F,Potency,[2],22.1 µM (active)
same,Potency,[3],3.5 µM (active)
same,Potency,[4],50.1 µM (active)
same,"activity change, negative = inhibition",[5],-179% [at 100 µM] (inactive)
CCCCC(=O)N(Cc1ccc(-c2ccccc2-c2nn[nH]n2)cc1)C(C(=O)O)C(C)C (stereo not drawn),"activity change, negative = inhibition",[19]; at 57.5 µM (top of the series),-6.27% (inactive)
same,max response,[19]; measured here: cell count channel max response,7.79%
same,max response,[19]; measured here: lipid channel max response,4.86%
same,"activity, negative = inhibition",[20]; parasite line A,9.14% (inactive)
same,"activity, negative = inhibition",[20]; parasite line B,6.89% (inactive)
Nc1ccc(N)c([N+](=O)[O-])c1,Potency,[18],39.8 µM (active)
same,outcome,[14],inactive
CN(C)CC(=O)Nc1ccc2[nH]c(=O)c3ccccc3c2c1,outcome,[9],inactive
O=C(CC1NCCC[C@H]1O)Cn1cnc2cc(Br)c(Cl)cc2c1=O (stereo partly drawn),Potency,[20]; parasite line A,2 µM (active)
same,Potency,[20]; parasite line B,3.55 µM (active)
CC[C@H](C)[C@H]1O[C@]2(CC[C@@H]1C)C[C@@H]1C[C@@H](C/C=C(\C)[C@@H](O[C@H]3C[C@H](OC)[C@@H](O[C@H]4C[C@H](OC)[C@@H](O)[C@H](C)O4)[C@H](C)O3)[C@@H](C)/C=C/C=C3\CO[C@@H]4[C@H](O)C(C)=C[C@@H](C(=O)O1)[C@]34O)O2,Potency,[4],inactive
same,Potency,[5],inactive
same,Potency,[6],inactive
same,Potency,[7],inactive
